# Activity calls are given as the source filed them. How the source made its calls: active means hit-call score of the fitted dose curve at least 0.9, where 1 is the maximum; inactive means score below 0.9.
# Read-out: Cytochrome P450 (CYP1A2), CYP1A2 (gene 1544)
# Test: LTEA_HepaRG_CYP1A2: Life Technologies and Expression Analysis (LTEA) Assay for Cytochrome P450 (CYP1A2) using HepaRG (AID 2283479);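 on AC50: TaqMan qRT-PCR transcript level normalized to ACTB GAPDH and POLR2A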
# Settings: mRNA level, 48 h; actives raise or lower the signal
# Procedure: LTEA_HepaRG is a cell based, multiplexed-readout assay that uses HepaRG, a human liver cell line, with measurements taken at 48 hours after chemical dosing on a 96-well plate.LTEA_HepaRG_CYP1A2 is one of 102 assay component(s) measured in the LTEA HepaRG cell culture assay. It is a marker of NR mediated metabolism.Data from the assay component LTEA_HepaRG_CYP1A2 was analyzed into 1 endpoint. This assay endpoint, LTEA_HepaRG_CYP1A2, was analyzed with bidirectional fitting relative to DMSO as the negative control and baseline of activity. Using a type of inducible reporter, measures of mRNA induction for gain or loss-of-signal activity can be used to understand regulation of transcription factor activity. To generalize the intended target to other relatable targets, this assay endpoint is annotated to the cyp intended target family, where the subfamily is xenobiotic metabolism.
# A total of 1060 chemcials from the ToxCast library were tested in eight-point concentration-response experiments. Cell culture and cytotoxicity assays were conducted at Thermo Fisher Scientific's Custom Services facility (Madison, WI). A single lot of human HepaRG cells (Thermo Fisher Scientific, Frederick, MD) was used for the cell culture experiments. 96-well format collagen type I coated plates of human HepaRG cells were prepared using established methods. Briefly, cryopreserved HepaRG cells were thawed, plated at a density of approximately 100,000 cells/well in HepaRG Thaw, Plate, and General Purpose media (HPRG770, Thermo Fisher Scientific), and incubated for 48 hours. 0.5% DMSO was selected as vehicle control to balance the requisite need of DMSO in HepaRG cultures to maintain differentiation (for example, baseline metabolism, proportions of hepatocytes vs. cholangiocytes), while enabling further hepatic receptor pathway activation (for example, PXR and CAR) in response to chemical exposure. 48 hours after plating, the culture medium was replaced with HepaRG Serum-Free Incudtion Media. Cells were exposed to each test chemical in duplicate and maintained in CO2 incubators for another 48 hours. Chemical plates were thawed to room temperature and 200x concentrations of treatment groups were prepared. 8-point conentration-reponse curves were made with the highest exposure at 100 uM, followed by half-log dilutions, all in 0.5% DMSO. Each test plate contained variouse controls, induction positive controls (1mM phenobarbital), cytotoxicity positive controls ([…] aflatoxin B1), vehicle controls (0.5% DMSO), and total lysis controls (0.5% DMSO). Cell morphology images were taken using an Essen IncuCyte FLR automated microscope, with six 96-well plates imaged in about 24 minutes. Images were captured and exported and JPEG files. Spent culture media was transfered to black-well plates for the LDH assay, and remaining media was sorted at -80 C for later use. Cells were treated with RLT buffer and frozen until shipped for gene expression analysis. Total RNA was isolated from the cell suspension in 75 uL of Buffer RLT (Qiagen, Germantown, MD 20874) by Quintiles/Expression Analysis (Durham, NC) using a custom isolation procedure. Total RNA from each plate well was transferred to a preamplification plate. Fluidigm's 96.96 Dynamic ArrayTM (Fluidigm, Amsterdam, the Netherlands) technology was used for gene expression analyses by quantitative reverse transcription polymerase chain reaction (qRT-PCR, performed by Quintiles/Expression Analysis, Durham, NC)89. Standard TaqManTM Assays (Applied Biosystems/ThermoFisher Scientific, Foster City, CA) were used to assess the expression of 93 genes selected based on their selectivity and sensitivity to important hepatic receptors known to be modulated by environmental chemicals; importance in human hepatocyte functionality; and hepatotoxicity. […]
Structure (SMILES),AC50,outcome
Nc1ccc(N=Nc2ccccc2)cc1,88.2 µM (active),
Nc1ccc(Oc2ccc(N)cc2)cc1,40.7 µM (active),
Cc1ccc([N+](=O)[O-])cc1,,inactive
[Cl-].[Cl-].[Hg+2],50 µM (active),
CCN(CC)CCO,,inactive
CCC12COCN1COC2,,inactive
OCCCl,,inactive
CO[C@@H]1[C@H](OC(=O)NC(=O)CCl)CC[C@]2(CO2)[C@H]1[C@@]1(C)O[C@@H]1CC=C(C)C,,inactive
Nc1cc(Cl)cc(C(=O)O)c1Cl,50 µM (active),
O=C1CCCO1,,inactive
CCNS(=O)(=O)C(F)(F)C(F)(F)C(F)(F)C(F)(F)C(F)(F)C(F)(F)C(F)(F)C(F)(F)F,,inactive
CCCCC(CC)COC(=O)c1ccc(C(=O)OCC(CC)CCCC)c(C(=O)OCC(CC)CCCC)c1 (stereo not given),,inactive
CC(C)COC(=O)c1ccccc1C(=O)OCC(C)C,32.5 µM (active),
O=[N+]([O-])c1ccc(Oc2ccc(Cl)cc2Cl)cc1,27.2 µM (active),
c1ccc(NNc2ccccc2)cc1,32.7 µM (active),
CNC(=O)Oc1cccc2c1OC(C)(C)C2,,inactive
CCN(CC)N=O,,inactive
COC(=O)Nc1nc2ccccc2[nH]1,31.8 µM (active),
COP(=S)(OC)SCN1C(=O)c2ccccc2C1=O,22.3 µM (active),
O=C(Nc1ccccc1)c1ccccc1I,10.4 µM (active),

Structure (SMILES),AC50,outcome
[As]#[In],,inactive
Nc1ccc(Cl)cc1N,0.811 µM (active),
Cc1ccc(N)c(N)c1,38.3 µM (active),
CCCCOC(=O)c1ccccc1C(=O)OCc1ccccc1,15.5 µM (active),
CC(C)(C)OOC(=O)c1ccccc1,,inactive
Cc1ccc(N=C=O)cc1N=C=O,,inactive
CN(C)c1ccccc1,,inactive
CC(C)(C)OOC(C)(C)CCC(C)(C)OOC(C)(C)C,,inactive
ClCCOCCCl,,inactive
c1ccc2c(c1)oc1ccccc12,50 µM (active),
CN(C)C(=O)Nc1ccc(Cl)cc1,55 µM (active),
c1ccc(C2CO2)cc1 (stereo not given),,inactive
Oc1ccccc1Cl,,inactive
CN(C)c1ccc(C(=O)c2ccc(N(C)C)cc2)cc1,12.1 µM (active),
CCOC(=O)[C@]1(c2ccccc2)Oc2ccccc2[C@@H]1N,15.8 µM (active),
CCC(C)c1ccc(O)cc1 (stereo not given),,inactive
CC(O)CCO (stereo not given),,inactive
Clc1ccc(Cl)c(Cl)c1,,inactive
CC(C)N(Cc1ccccc1)C(=O)C(C)(C)C,,inactive
Brc1ccc(Oc2ccccc2)cc1,,inactive

# Reference: PubChem BioAssay (EPA / NIEHS)
